Experiment [1] has as its target Bile acid receptor (Homo sapiens) (UniProt Q96RI1). Briefly: OT_FXR_FXRSRC1_0480: Odyssey Thera (OT) 8-hour HEK293T Protein-Complementation Assay for Farnesoid X receptor/SRC-1 Co-activator (AID 2283383). The essentials: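 PCA, HEK293T, 8 h compound exposure; FXR–SRC-1 binding reconstitutes split reporter; fluorescence intensity; positive-direction fit vs DMSO.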

For experiment [2] the target is unchanged. In words: OT_FXR_FXRSRC1_1440: Odyssey Thera (OT) 24-hour HEK293T Protein-Complementation Assay for Farnesoid X receptor/SRC-1 Co-activator (AID 2283384). The essentials:
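Measures ligand-driven FXR–SRC-1 co-activator recruitment in HEK293T via fragment complementation, fluorescence intensity at 24 h. DMSO served as negative control and baseline for gain-of-signal fitting.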

The target in experiment [3] is Retinoic acid receptor RXR-alpha (Homo sapiens) (UniProt P19793). In words: OT_NURR1_NURR1RXRa_0480: Odyssey Thera (OT) 8-hour HEK293T Protein Complementation Assay for Nurr1/retinoid X receptor (RXR) (AID 2283385). The method in brief: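 Interaction of bait and prey reconstitutes a functional reporter, whose fluorescence was measured in HEK293T cells dosed with compound for 8 hours. Signal gain relative to DMSO defined the single endpoint.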

Experiment [4] shares this target. In words: OT_NURR1_NURR1RXRa_1440: Odyssey Thera (OT) 24-hour HEK293T Protein Complementation Assay for Nurr1/retinoid X receptor (RXR) (AID 2283386). The essentials: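 Steps: fragment-tagged Nurr1 and RXRα expressed in HEK293T; compounds added; after 24 h, complemented reporter quantified by fluorescence intensity; signal increase over DMSO fitted as the single endpoint.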

Experiment [5] has as its target Peroxisome proliferator-activated receptor gamma (Homo sapiens) (UniProt P37231). Briefly: OT_PPARg_PPARgSRC1_0480: Odyssey Thera (OT) 8-hour Protein-Complementation Assay for Peroxisome Proliferator-activated Receptor Gamma / SRC-1 Co-activator (AID 2283387). The method in brief: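 Read-out: 488 nm N/C fluorescence ratio from complemented Venus YFP fragments, ≥350 cells per image, gain-of-signal fitted against DMSO baseline. Fusions of PPARg/SRC-1 with IFP1/IFP2 expressed transiently in HEK293T; compounds applied 8 h.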

The target is the same in experiment [6]. Briefly: OT_PPARg_PPARgSRC1_1440: Odyssey Thera (OT) 24-hour Protein-Complementation Assay for Peroxisome Proliferator-activated Receptor Gamma/ SRC-1 Co-activator (AID 2283388). The essentials: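 HEK293T transiently transfected with PPARg/SRC-1 split-Venus YFP fusions 48 h before dosing, then treated 24 h at 37C. Fixed cells imaged; nuclear/cytoplasmic 488 nm fluorescence ratio, gain of signal versus DMSO.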

Read-out in experiment [7]: Tumor necrosis factor receptor superfamily member 6 (Homo sapiens) (UniProt P25445)
In words: LTEA_HepaRG_FAS: Life Technologies and Expression Analysis (LTEA) Assay for Fas cell surface death receptor (FAS) using HepaRG (AID 2283447; active means hit-call score of the fitted dose curve at least 0.9, where 1 is the maximum; inactive means score below 0.9). The conditions noted are these: mRNA level, 48 h; actives raise or lower the signal. The method in brief: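 Differentiated HepaRG cells in serum-free induction medium were exposed 48 h to 8 half-log concentrations up to 100 uM in 0.5% DMSO, in duplicate. FAS mRNA was measured by qRT-PCR normalised to ACTB, GAPDH and POLR2A; bidirectional fit versus DMSO.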

Read-out in experiment [8]: Fatty acid synthase (Homo sapiens) (UniProt P49327)
In words: LTEA_HepaRG_FASN: Life Technologies and Expression Analysis (LTEA) Assay for Fatty Acid Synthase (FASN) using HepaRG (AID 2283448; active means hit-call score of the fitted dose curve at least 0.9, where 1 is the maximum; inactive means score below 0.9;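 on AC50: differentiated human HepaRG liver cells in serum-free induction medium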). The conditions noted are these: mRNA level, 48 h; actives raise or lower the signal. The essentials:
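Cells were plated, cultured 48 h, switched to serum-free induction medium, then dosed in duplicate (max 100 uM, half-log dilutions, 0.5% DMSO) for 48 h. RNA was then isolated and FASN quantified by qRT-PCR.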

Read-out in experiment [9]: Cyclin Dependent Kinase Inhibitor 1A (CDKN1A), CDKN1A (gene 1026)
Briefly: LTEA_HepaRG_CDKN1A: Life Technologies and Expression Analysis (LTEA) Assay for Cyclin Dependent Kinase Inhibitor 1A (CDKN1A) using HepaRG (AID 2283450; active means hit-call score of the fitted dose curve at least 0.9, where 1 is the maximum; inactive means score below 0.9). The following applies: mRNA level, 48 h; actives raise or lower the signal. The essentials:
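Differentiated HepaRG cells in serum-free induction medium, exposed 48 h in duplicate to eight half-log concentrations up to 100 uM in 0.5% DMSO. mRNA measured by TaqMan qRT-PCR, normalized to ACTB, GAPDH, POLR2A; bidirectional fit versus DMSO.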

Read-out in experiment [10]: Cyclin D2 (CCND2), CCND2 (gene 894)
Briefly: LTEA_HepaRG_CCND2: Life Technologies and Expression Analysis (LTEA) Assay for Cyclin D2 (CCND2) using HepaRG (AID 2283449; active means hit-call score of the fitted dose curve at least 0.9, where 1 is the maximum; inactive means score below 0.9;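 further: CCND2 transcript measured by TaqMan qRT-PCR and normalised to three housekeeping genes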). The following applies: mRNA level, 48 h; actives raise or lower the signal. The essentials: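 HepaRG, 48 h dosing, 8-pt half-log curve from 100 uM, 0.5% DMSO; duplicate wells. Readout: CCND2 transcript by microfluidic qRT-PCR, housekeeping-normalised; bidirectional fit vs DMSO baseline.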

Where “and” joins values, the source holds several entries; their conditions need not be identical. Equal values may be shown once. Records with an inconclusive call do not appear. A structure can be active in one record and inactive in another. Calls of active or inactive are those of the source. How the source made its calls, unless noted: active means hit-call score of the fitted dose curve at least 0.9, where 1 is the maximum; inconclusive means response in the unintended direction; inactive means score below 0.9.

Chain of Fatty acid synthase (Homo sapiens) (P49327 whole entry, looked up): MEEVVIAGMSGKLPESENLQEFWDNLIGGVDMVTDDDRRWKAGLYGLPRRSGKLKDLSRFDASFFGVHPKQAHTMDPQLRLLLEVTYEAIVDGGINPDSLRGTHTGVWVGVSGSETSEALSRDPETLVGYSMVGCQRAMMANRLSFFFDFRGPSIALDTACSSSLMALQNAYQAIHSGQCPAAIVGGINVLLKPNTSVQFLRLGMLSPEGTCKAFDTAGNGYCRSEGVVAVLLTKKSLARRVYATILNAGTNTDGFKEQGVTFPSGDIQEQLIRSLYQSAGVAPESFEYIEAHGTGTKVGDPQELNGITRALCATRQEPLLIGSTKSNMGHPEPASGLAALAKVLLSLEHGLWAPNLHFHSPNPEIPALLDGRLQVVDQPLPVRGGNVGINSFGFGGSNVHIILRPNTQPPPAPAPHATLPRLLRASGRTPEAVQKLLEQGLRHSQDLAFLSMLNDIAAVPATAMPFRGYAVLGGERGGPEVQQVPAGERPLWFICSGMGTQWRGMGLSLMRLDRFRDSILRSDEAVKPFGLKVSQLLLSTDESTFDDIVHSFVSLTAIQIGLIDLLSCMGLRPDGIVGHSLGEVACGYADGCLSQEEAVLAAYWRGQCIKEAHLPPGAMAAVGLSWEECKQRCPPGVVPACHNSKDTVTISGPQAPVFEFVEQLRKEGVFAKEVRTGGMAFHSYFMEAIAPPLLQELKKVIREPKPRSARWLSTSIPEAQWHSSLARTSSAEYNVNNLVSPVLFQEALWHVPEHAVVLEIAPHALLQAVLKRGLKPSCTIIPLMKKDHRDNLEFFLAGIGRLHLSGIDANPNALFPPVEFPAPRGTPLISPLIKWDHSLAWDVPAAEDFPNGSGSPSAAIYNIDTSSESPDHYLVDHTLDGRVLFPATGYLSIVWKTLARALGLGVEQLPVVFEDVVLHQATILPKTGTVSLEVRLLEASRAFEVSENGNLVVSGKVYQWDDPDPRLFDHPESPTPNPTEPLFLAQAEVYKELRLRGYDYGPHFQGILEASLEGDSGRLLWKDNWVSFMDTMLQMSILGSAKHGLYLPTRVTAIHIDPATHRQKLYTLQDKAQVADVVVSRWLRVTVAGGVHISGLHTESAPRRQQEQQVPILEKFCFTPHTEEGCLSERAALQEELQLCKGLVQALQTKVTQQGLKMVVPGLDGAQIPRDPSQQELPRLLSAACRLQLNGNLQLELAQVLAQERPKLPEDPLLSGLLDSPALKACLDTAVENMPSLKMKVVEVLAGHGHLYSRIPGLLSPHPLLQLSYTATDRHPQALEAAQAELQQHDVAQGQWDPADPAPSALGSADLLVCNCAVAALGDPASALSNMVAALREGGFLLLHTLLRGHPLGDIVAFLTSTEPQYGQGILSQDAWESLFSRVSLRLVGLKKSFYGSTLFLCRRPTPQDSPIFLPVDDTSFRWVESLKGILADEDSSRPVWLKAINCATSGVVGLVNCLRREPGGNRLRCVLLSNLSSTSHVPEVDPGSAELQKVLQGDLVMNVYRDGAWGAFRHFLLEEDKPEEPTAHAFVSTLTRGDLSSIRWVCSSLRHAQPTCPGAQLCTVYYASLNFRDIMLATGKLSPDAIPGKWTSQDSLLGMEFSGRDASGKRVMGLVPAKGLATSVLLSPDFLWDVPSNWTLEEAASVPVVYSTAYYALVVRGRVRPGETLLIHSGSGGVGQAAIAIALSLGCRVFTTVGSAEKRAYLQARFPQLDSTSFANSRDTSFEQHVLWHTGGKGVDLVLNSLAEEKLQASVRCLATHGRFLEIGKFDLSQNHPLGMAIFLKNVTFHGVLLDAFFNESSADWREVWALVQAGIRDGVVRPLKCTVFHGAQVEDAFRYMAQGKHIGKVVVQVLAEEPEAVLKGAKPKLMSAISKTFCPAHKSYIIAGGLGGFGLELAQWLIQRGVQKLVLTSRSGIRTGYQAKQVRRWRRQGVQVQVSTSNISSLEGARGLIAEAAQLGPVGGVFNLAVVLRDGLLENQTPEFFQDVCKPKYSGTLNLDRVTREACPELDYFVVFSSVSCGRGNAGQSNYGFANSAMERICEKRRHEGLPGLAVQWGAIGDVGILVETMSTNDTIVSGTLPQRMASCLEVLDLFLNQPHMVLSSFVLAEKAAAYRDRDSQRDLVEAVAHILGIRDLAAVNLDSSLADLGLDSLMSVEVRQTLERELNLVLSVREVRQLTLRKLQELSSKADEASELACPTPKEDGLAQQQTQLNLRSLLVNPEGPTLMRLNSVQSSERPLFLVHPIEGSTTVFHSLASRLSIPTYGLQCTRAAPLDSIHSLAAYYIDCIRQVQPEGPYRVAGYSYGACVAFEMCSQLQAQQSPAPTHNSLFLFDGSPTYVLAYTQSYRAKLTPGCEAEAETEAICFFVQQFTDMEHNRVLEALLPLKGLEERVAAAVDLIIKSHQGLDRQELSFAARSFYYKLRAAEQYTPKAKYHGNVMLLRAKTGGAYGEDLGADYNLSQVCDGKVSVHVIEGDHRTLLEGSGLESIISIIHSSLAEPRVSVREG
Chain of Peroxisome proliferator-activated receptor gamma (Homo sapiens) (P37231 whole entry, looked up, the tested form may be a part): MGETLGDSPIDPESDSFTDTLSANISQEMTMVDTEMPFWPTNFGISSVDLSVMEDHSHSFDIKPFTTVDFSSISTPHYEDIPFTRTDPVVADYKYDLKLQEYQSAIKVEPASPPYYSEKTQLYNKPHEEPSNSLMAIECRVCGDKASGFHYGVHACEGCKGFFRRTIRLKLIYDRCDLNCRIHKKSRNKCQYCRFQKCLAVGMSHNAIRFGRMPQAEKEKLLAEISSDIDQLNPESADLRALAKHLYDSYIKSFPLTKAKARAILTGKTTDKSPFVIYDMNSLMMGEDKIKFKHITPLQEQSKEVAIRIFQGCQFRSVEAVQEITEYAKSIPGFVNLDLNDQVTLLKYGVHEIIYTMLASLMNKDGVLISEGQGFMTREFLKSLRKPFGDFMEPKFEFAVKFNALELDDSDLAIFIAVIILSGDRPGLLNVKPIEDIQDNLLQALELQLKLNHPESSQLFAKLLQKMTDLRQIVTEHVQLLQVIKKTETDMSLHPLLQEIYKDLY
Chain of Retinoic acid receptor RXR-alpha (Homo sapiens) (P19793 whole entry, looked up): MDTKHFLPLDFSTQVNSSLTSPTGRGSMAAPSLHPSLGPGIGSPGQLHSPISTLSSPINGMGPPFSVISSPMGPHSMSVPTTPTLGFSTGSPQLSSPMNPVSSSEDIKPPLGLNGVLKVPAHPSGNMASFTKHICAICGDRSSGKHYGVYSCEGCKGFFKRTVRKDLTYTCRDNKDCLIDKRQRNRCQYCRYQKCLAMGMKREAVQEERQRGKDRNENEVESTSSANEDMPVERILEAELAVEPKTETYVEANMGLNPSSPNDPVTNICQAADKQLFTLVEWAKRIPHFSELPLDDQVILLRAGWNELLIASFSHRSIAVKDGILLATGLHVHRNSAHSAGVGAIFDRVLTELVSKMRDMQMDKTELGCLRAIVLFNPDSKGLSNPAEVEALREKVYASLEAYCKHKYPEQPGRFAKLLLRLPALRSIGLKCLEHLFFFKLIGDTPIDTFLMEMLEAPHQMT
Chain of Bile acid receptor (Homo sapiens) (Q96RI1 whole entry, looked up): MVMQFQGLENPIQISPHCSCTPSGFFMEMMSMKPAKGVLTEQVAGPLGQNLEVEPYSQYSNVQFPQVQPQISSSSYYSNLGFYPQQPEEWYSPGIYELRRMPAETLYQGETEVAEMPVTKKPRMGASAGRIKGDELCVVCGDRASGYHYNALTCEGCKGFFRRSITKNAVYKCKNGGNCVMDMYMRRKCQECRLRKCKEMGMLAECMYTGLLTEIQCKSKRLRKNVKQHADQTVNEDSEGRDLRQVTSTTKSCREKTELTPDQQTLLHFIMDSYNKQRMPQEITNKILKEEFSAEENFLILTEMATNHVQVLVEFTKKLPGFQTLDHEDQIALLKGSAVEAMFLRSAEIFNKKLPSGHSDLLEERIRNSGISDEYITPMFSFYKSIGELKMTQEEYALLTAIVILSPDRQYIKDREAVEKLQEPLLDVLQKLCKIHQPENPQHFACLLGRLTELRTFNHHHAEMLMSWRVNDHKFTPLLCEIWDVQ

On to `COc1ccc(C(c2ccc(OC)cc2)C(Cl)(Cl)Cl)cc1`, for which the AC50 in [1] was 32.1 µM (active) and 35 µM (active) and 27 µM (active); in experiment [2], 30.4 µM (active) and 35.6 µM (active) and 28.4 µM (active); in experiment [3], 66 µM (active); in experiment [8], 80.5 µM (active). Moreover, the call in [3], in experiment [4], in experiment [5], in experiment [6], in experiment [7] and in experiment [9] was inactive.

For the molecule `CC(C)(C)c1ccc(CSc2cnn(C(C)(C)C)c(=O)c2Cl)cc1`, the AC50 in [1] is 5.14 µM (active); in experiment [7] it was 1.9 µM (active); in experiment [8] it was 24 µM (active); in experiment [9], 2.3 µM (active). Further, the molecule was classed as inactive in experiment [2], in experiment [3], in [4], in experiment [5], in [6] and in experiment [10].

On to `CCCCC(CC)COC(=O)c1ccccc1C(=O)OCC(CC)CCCC` (stereo not drawn), for which the call in experiment [1], in [2], in experiment [3], in experiment [4], in [5] and in [6] was inactive. In addition, the molecule was classed as inactive in experiment [7], in [8], in [10] and in experiment [9].

As to `COP(N)(=O)SC` (stereo not drawn), the result in experiment [1], in experiment [2], in [3], in experiment [4], in [5] and in experiment [6] was inactive. In addition, the result in experiment [7], in [8], in experiment [10] and in [9] was inactive.

As to `C=CCC1=C(C)[C@@H](OC(=O)[C@@H]2[C@@H](C=C(C)C)C2(C)C)CC1=O`, the AC50 was 16.6 µM (active) in [1], 50 µM (active) in experiment [2], 31.5 µM (active) in experiment [3] and 80.6 µM (active) in experiment [4]. For the same molecule, the call in experiment [3], in [4], in experiment [5], in [6], in experiment [7] and in [8] was inactive. Besides, the result in [10] and in [9] was inactive.

Consider `Cc1ccc(-c2c(Cl)nc(C#N)n2S(=O)(=O)N(C)C)cc1`, for which the outcome in [1], in experiment [2], in experiment [3], in [4], in experiment [5] and in experiment [6] was inactive. The result in experiment [7] and in [9] was inactive. Moreover, the AC50 in experiment [8] was 9 µM (active); in experiment [10], 0.00629 µM (active).

For the molecule `Fc1ccc(Oc2ccnc3cc(Cl)cc(Cl)c23)cc1`, the AC50 in [1] was 12.6 µM (active); in experiment [2] it was 29.1 µM (active); in [3], 28.3 µM (active); in experiment [4], 70.8 µM (active) and 65.4 µM (active). For the same molecule, the result in [3], in experiment [5], in [6], in experiment [7], in experiment [8] and in experiment [10] was inactive. For the same molecule, the molecule was called inactive in experiment [9].

The record behind these values is PubChem BioAssay (EPA / NIEHS).
